Laboratory results reported in publication PMC4336329 (PLoS ONE, 2015).
The campaign covered roughly 310,000 compounds. About 2,200 (0.71%) showed an effect of 50% or more. The effect is printed as a negative number. The sample as a whole holds a higher share of strong results than the screen did.

Each molecule was assayed against human ether-à-go-go-related gene (hERG) potassium channel (human, UniProt Q12809) (assay: primary screen, population patch clamp on CHO cells stably expressing hERG; higher = less effect of the substance).
Sequence of human ether-à-go-go-related gene (hERG) potassium channel (Q12809 whole entry, looked up): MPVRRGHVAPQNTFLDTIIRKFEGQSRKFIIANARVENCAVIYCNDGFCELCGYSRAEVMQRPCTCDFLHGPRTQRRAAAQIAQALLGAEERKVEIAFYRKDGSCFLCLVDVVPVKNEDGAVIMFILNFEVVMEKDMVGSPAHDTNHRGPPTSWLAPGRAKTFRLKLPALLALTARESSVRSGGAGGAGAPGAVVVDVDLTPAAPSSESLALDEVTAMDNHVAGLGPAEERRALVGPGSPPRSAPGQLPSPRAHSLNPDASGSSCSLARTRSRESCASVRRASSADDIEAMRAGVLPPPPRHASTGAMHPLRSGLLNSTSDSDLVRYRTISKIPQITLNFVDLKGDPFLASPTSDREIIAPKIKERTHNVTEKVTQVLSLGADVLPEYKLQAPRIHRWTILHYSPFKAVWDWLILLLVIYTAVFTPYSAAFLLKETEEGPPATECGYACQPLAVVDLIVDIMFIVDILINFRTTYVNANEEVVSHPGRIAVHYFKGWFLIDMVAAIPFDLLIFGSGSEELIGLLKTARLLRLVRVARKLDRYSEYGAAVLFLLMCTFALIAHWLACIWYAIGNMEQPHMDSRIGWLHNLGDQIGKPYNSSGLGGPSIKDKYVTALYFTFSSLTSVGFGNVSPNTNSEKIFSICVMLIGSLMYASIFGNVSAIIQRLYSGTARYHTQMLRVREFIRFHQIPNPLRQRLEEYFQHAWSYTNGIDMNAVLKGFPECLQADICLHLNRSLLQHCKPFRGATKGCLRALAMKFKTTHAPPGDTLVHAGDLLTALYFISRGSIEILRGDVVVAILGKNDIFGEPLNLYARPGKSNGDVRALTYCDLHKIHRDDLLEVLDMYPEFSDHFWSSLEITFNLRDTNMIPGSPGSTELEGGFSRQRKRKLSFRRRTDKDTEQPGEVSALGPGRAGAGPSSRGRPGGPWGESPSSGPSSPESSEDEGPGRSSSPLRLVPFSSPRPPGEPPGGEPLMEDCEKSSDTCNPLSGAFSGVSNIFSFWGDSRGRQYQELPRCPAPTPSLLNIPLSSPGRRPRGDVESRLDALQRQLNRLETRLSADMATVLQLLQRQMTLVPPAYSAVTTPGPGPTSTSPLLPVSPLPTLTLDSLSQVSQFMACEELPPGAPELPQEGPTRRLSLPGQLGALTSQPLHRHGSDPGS

Structure (SMILES)	hERG current change (%, negative = inhibition) at 1uM
Cc1ccc(C(=O)N/C(=C\c2ccccc2)C(=O)NCCCn2ccnc2)cc1	-87%
COc1cc(CN2CCC(n3nccc3NC(=O)CCCc3ccccc3)CC2)ccc1F	9.25%
Cl.O=C(c1ccco1)N1CCN(CCCCOc2ccc(F)cc2)CC1	-74.8%
O=C1N=c2ccccc2=C1c1sc(=S)n(CC2CCCO2)c1O (stereo not drawn)	10.8%
COc1cc(CNCCc2ccccc2)ccc1OCc1ccc(Cl)nc1.Cl	-0.117%
CC(C)CCNC1=CC(=O)CC(c2ccccc2)C1 (stereo not drawn)	-0.257%
O=C(Cn1c2c(sc1=O)C1c3ccccc3OCC1CS2)Nc1ccc(Cl)cc1 (stereo not drawn)	9.64%
N#C/C(=C\c1c(Cl)cccc1Cl)c1nc2ccccc2o1	2.68%
Cc1cc(Cl)c2oc(C(=O)N3CCN(C(=O)c4ccco4)CC3)c(C)c2c1	7.14%
O=C1C=C(NCc2ccco2)CC(c2ccc(Cl)cc2)C1 (stereo not drawn)	-34.8%
O=C(N/C(=C\c1ccc([N+](=O)[O-])cc1)C(=O)N1CCOCC1)c1ccco1	-57.1%
COc1cc(CN(C)CCc2ccccc2)ccc1OCc1ccccc1	-12.2%
COc1ccc(/C=N/NC(=O)c2ccoc2C)cc1CN1CCN(c2ccc(F)cc2)CC1	-19.3%
COC(=O)C1=C(N)Oc2cc(N(C)C)ccc2C1c1ccccc1OC (stereo not drawn)	-84.1%
N#Cc1c(N2CCCC(O)C2)nc(N)c2c(N)nc3c(c12)CC(=O)N3C12CC3CC(CC(C3)C1)C2 (stereo not drawn)	8.76%
CCCCCC(=O)N1CCN(CCN=CC2=C(O)CC(c3ccc(OC)c(OC)c3)CC2=O)CC1 (stereo not drawn)	-56.5%
Cc1ccc(S(=O)(=O)Nc2ccc3c(c2)nc(CCN2CCCC2)n3C)cc1	-13.7%
O=C(NCC1CCCCC1)c1ccc([N+](=O)[O-])cc1	8.06%
COc1ccc(-c2cc3ccccc3n2CC(O)CN2CCCCC2)cc1.O=C(O)C(=O)O (stereo not drawn)	-74.6%
COCCNC(=O)c1cc2c(=O)n3cccc(C)c3nc2n1C	22.6%

Structure (SMILES)	hERG current change (%, negative = inhibition) at 1uM
CCCCCCCCCCOC(=O)Cn1c(COc2ccc(Cl)cc2)[n+](C)c2ccccc21.[Cl-]	-79.1%
COc1ccccc1C(=O)Nc1ccnn1C1CCN(CC2CC=CCC2)CC1 (stereo not drawn)	-69.1%
CNc1ccccc1C(=O)OCC(=O)c1ccc(F)cc1	7.17%
COc1ccc(C2CC(c3ccccc3)=NN2c2ccc(S(N)(=O)=O)cc2)cc1OC (stereo not drawn)	7.52%
O=P(O)(O)C(O)C(F)(F)C(F)(F)C(F)(F)C(F)F (stereo not drawn)	21.8%
O=C(N/C(=C/c1ccccc1)C(=O)N1CCOCC1)c1ccc([N+](=O)[O-])cc1	-19.6%
OCCC1CN(Cc2cccn2-c2nccs2)CCN1C1CCCCC1 (stereo not drawn)	-4.43%
CCCCOc1ccc(CSc2nnc(C)n2N)cc1[N+](=O)[O-]	-2.42%
CN(C)c1ccc(/C=C(\NC(=O)c2ccccc2)C(=O)NCc2ccncc2)cc1	4.78%
CCCOc1ccc(/C=c2\sc3nc(-c4ccco4)nn3c2=O)cc1OCC	5.32%
CN1C(=O)CC(N2CCN(c3ccc(Cl)c(Cl)c3)CC2)C1=O (stereo not drawn)	1.54%
CCOC(=O)c1[nH]c2ccc(F)cc2c1NC(=O)CN1CCN(C/C=C/c2ccccc2)CC1	-77.3%
NS(=O)(=O)c1cccc(NC(=O)CCCC2CCCCC2)c1	7.26%
CC(=O)Nc1ccc(-n2c(C)ccc2C)cc1	12.9%
O=C(NCC1CCCO1)c1ccc(S(=O)(=O)Nc2ccccc2F)cc1 (stereo not drawn)	7.53%
Cn1cc(-c2nnnn2-c2ccccc2)c(=O)c2ccccc21	1.73%
Cc1cc(-n2cccn2)ccc1CN1CCN(CC(C)C)C(CCO)C1 (stereo not drawn)	0.354%
CCCCNC(=O)CCCCCNS(=O)(=O)c1ccc(Br)cc1	-26.3%
CCOC(=O)c1c(NC(=O)c2ccc(S(=O)(=O)N3CCOCC3)cc2)sc2c1CC(C)(C)NC2(C)C	11.9%
CN(CC(=O)Nc1ccccc1Cl)C(=O)COC(=O)/C=C/c1ccc(C(F)(F)F)cc1	16.2%

Structure (SMILES)	hERG current change (%, negative = inhibition) at 1uM
Cc1ccc(Cn2c(=N)c(C(=O)NC3CCCC3)cc3c(=O)n4ccccc4nc32)cc1	-73.4%
COC/C=C/C1=CC2=CC(=O)C(C)(OC(=O)c3cnc4ccccc4n3)C(=O)C2=CN1C1CC1 (stereo not drawn)	9.57%
CCCN1CCC(=O)N([C@H](CSc2ccc(OC)cc2)c2ccccc2)CC1	-81.7%
CC1(c2ccc(OC(F)F)cc2)NC(=O)N(CC(=O)Nc2ccc(F)cc2)C1=O (stereo not drawn)	-15.6%
O=C(NCc1ccccc1)/C(=C/c1ccc([N+](=O)[O-])cc1)NC(=O)c1ccco1	-31%
Cc1nc(SCC(=O)N2CCN(C(=O)c3ccco3)CC2)c2c(C)c(C)sc2n1	-43.9%
CCOC(=O)c1c(NC(=S)Nc2ccc(OCC)cc2)sc2c1CCN(C)C2	-11%
Cc1cc(C(C)(C)CC(C)(C)C)ccc1OCCOCC[N+](C)(C)Cc1ccccc1.[Cl-]	-62%
Cc1ccc(C)c(NC(=S)NCCSc2ccc(Cl)cc2)c1	11.9%
CCC(NS(=O)(=O)c1ccc(C)cc1)C(=O)N1CCOCCOCCOCC1 (stereo not drawn)	20.3%
CCOC(=O)CCc1c(C)nc2cc(-c3ccc(F)cc3)[nH]n2c1=O	8.2%
CCCCNC(=O)N1CCCN(c2ccc(C#N)cn2)CC1	-11.6%
CCNc1nc(CSc2ccccc2)nc2sc(C)c(C)c12	6.57%
C[C@@H](CN1C2=NC[C@H](Cc3ccc(O)cc3)N2C[C@H]1Cc1ccc(O)cc1)NC(=O)CCC1CCCCC1	12.5%
COc1ccc(C2c3ccc(O)cc3Oc3ncn(Cc4ccccc4)c(=N)c32)cc1OC (stereo not drawn)	-0.742%
CCOC(=O)N1CCN(C(=O)c2sc3nc(-c4ccc(F)cc4)cn3c2C)CC1	-22.3%
Cc1nc2ccccc2n1CCc1nc2c3ccccc3nc(SCC#N)n2n1	-0.451%
COc1cc(C(CCN2CCN(c3ccccc3)CC2)c2c(OC)cc(OC)c3c(C)cc(=O)oc23)cc(OC)c1OC (stereo not drawn)	9.23%
CCOc1ccc(NS(=O)(=O)c2ccc(C(=O)NCC3(N(C)C)CCCCC3)cc2)cc1	6.85%
C=C(C)CNC(=O)c1ccc(OC2CCN(S(=O)(=O)N(C)C)CC2)cc1	13.2%
